Activity calls are given as the source filed them. Rule for the calls: active = hit-call score of the fitted dose curve at least 0.9, where 1 is the maximum; inactive = score below 0.9.
Assay: BSK_3C_TissueFactor: BioMAP Diversity Plus: 3C Assay for Tissue Factor Biomarker Activity (AID 2282997)
Conditions: BioMAP 3C HUVEC, tissue factor biomarker readout; actives raise or lower the signal
Method: BSK_3C is a cell-based, multiplexed-readout assay that uses umbilical vein endothelium, a human vascular primary cell, with measurements taken at 24 hours after chemical dosing in a 96-well plate.BSK_3C_TissueFactor is an assay component measured in the BSK_3C assay. It measures Tissue Factor antibody related to regulation of gene expression using ELISA technology.Data from the assay component BSK_3C_TissueFactor was analyzed into 1 assay endpoint. This assay endpoint, BSK_3C_TissueFactor, was analyzed with bidirectional fitting relative to DMSO as the negative control and baseline of activity. Using a type of binding reporter, gain or loss-of-signal activity can be used to understand changes in the signaling as they relate to the gene F3. Furthermore, this assay endpoint can be referred to as a primary readout, because this assay has produced multiple assay endpoints where this one serves a signaling function. To generalize the intended target to other relatable targets, this assay endpoint is annotated to the cytokine intended target family, where the subfamily is coagulation factor.
The levels of cell surface (or secreted, indicated by the prefix "s") biomarker endpoints were measured by ELISA. Overt cytotoxicity to cells in confluent adherent cultures (all systems other than the BT system) was assessed by measuring total protein levels using sulforhodamine B (SRB) staining in parallel cultures at the time of biomarker measurements, indicated as SRB endpoints. For proliferation assays for adherent cell types, individual cell types are cultured at sub-confluence and relative cell numbers quantified by SRB staining at time points optimized for each system (48 h: 3C and CASM3C systems; 72 h: BT and HDF3CGF systems; 96 h: SAg system). SRB was performed by staining cells with 0.1% SRB after fixation with 10% TCA and reading wells at 560 nm.Viability and proliferation of PBMC (T cells) was quantified by Alamar Blue reduction for the SAg and BT systems. For PBMC viability (referred to as PBMC Cytotoxicity within the assay endpoint names), cells were plated (75,000/well in a 96-well plate) and then chemical samples added for 1 h before addition of activators, SEB and TSST-1 (20 ng/mL final concentration each). Cells were incubated for 90 h. Then, Alamar Blue (20 uL/well) (Invitrogen, Cat DAL1100) was added for 6 h, and the plates were read with a fluorescence microplate reader at 546/580 nm (excitation/emission). For PBMC proliferation, cells were plated and activated as above but incubated for only 16 h prior to addition of Alamar Blue. Plates were read after 6 h.

| Structure (SMILES) | outcome | AC50 |
| --- | --- | --- |
| CC(O)CCO (stereo not given) | inactive |  |
| Clc1ccc(Cl)c(Cl)c1 | inactive |  |
| [O-][Cl+]O | inactive |  |
| Cc1ccc(N=C=O)cc1N=C=O | inactive |  |
| CCOc1cccc(C2(N3CCN(c4ccccc4)CC3)CCC(C)CC2)c1 (stereo not given) | inactive |  |
| CC(C)(C)C(O)(CCc1ccc(Cl)cc1)Cn1cncn1 (stereo not given) | inactive |  |
| CN(C)c1ccc(C(=O)c2ccc(N(C)C)cc2)cc1 | inactive |  |
| CCN(CC)CCO | inactive |  |
| c1ccc2c(c1)oc1ccccc12 | inactive |  |
| Clc1ccccc1Cl | inactive |  |
| Cc1ccc(N)c(N)c1 | inactive |  |
| Cc1cc(N=Nc2ccccc2C)ccc1N | inactive |  |
| COC(=O)c1ccccc1N | inactive |  |
| Clc1ccc(C(c2ccc(Cl)cc2)C(Cl)Cl)cc1 |  | 32.2 µM (active) |
| Nc1cc(Cl)cc(C(=O)O)c1Cl | inactive |  |
| CCCCCOC(=O)c1ccccc1C(=O)OCCCCC | inactive |  |
| CCNS(=O)(=O)C(F)(F)C(F)(F)C(F)(F)C(F)(F)C(F)(F)C(F)(F)C(F)(F)C(F)(F)F | inactive |  |
| Brc1ccc(Oc2ccccc2)cc1 | inactive |  |
| O=[N+]([O-])c1ccc(Oc2ccc(Cl)cc2Cl)cc1 | inactive |  |
| Clc1ccc(C(c2ccc(Cl)cc2)C(Cl)(Cl)Cl)cc1 |  | 27.7 µM (active) |

| Structure (SMILES) | outcome | AC50 |
| --- | --- | --- |
| CCCCCCCCn1sccc1=O |  | 11.7 µM (active) |
| C1=Cc2cccc3cccc1c23 | inactive |  |
| COC(=O)Nc1nc2ccccc2[nH]1 | inactive |  |
| CC(C)COC(=O)c1ccccc1C(=O)OCC(C)C |  | 12.4 µM (active) |
| CN(C)c1ccccc1 | inactive |  |
| CCN(CC)N=O | inactive |  |
| CN(C)[C@@H]1C(=O)C(C(N)=O)=C(O)[C@@]2(O)C(=O)C3=C(O)c4c(O)cccc4[C@@](C)(O)[C@H]3C[C@@H]12 | inactive |  |
| CCCCCCCCOC(=O)c1ccc(C(=O)OCCCCCCCC)c(C(=O)OCCCCCCCC)c1 | inactive |  |
| CC(C)(C)OOC(C)(C)CCC(C)(C)OOC(C)(C)C | inactive |  |
| CCCSC(=O)N(CCC)CCC | inactive |  |
| COP(=S)(OC)SCN1C(=O)c2ccccc2C1=O |  | 7.76 µM (active) |
| Cc1cccc(N)c1N | inactive |  |
| O=C1CCCO1 | inactive |  |
| C[C@]12C=CC3=C4CCC(=O)C=C4CC[C@H]3[C@@H]1CC[C@@H]2O | inactive |  |
| O=C(N[C@H](c1ccccc1)[C@@H]1CN2CCC1CC2)c1c(Cl)ccc(C(F)(F)F)c1Cl | inactive |  |
| ClC1=C(Cl)C2(Cl)C3C(Cl)C=CC3C1(Cl)C2(Cl)Cl (stereo not given) |  | 26.9 µM (active) |
| Nc1ccc([N+](=O)[O-])cc1 | inactive |  |
| N#CC(Br)Br | inactive |  |
| c1ccc(C2CO2)cc1 (stereo not given) | inactive |  |
| CCC12COCN1COC2 | inactive |  |
